The values that follow come from PubChem BioAssay (EPA / NIEHS).

One may read the AC50 as the concentration at which the activity in the assay is half-maximal.

Molecules are shown by their SMILES. Activity calls are given as the source filed them. The calls were made as follows: active = hit-call score of the fitted dose curve at least 0.9, where 1 is the maximum; inactive = score below 0.9.

Experiment [1] in a line: ATG_CRE_CIS: Attagene CIS-FACTORIAL HepG2 Assay for human cAMP Responsive Element (CRE) binding protein 3 (AID 2282926). Particulars: HepG2 CRE cis-reporter, Attagene multiplexed mRNA; actives raise or lower the signal. A digest of the protocol: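 Readout: fluorescently labelled reporter transcripts resolved by capillary electrophoresis after RT-PCR, taken 24 h post-dosing in transfected HepG2. Endogenous transcription factor activity drives each cis-element reporter; gain or loss of signal fitted relative to DMSO control.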

In experiment [2] the target is CCAAT/enhancer-binding protein beta (Homo sapiens) (UniProt P17676). As to the kind of experiment: ATG_C_EBP_CIS: Attagene CIS-FACTORIAL HepG2 Assay for human CCAAT/Enhancer Binding Protein (C/EBP) beta (AID 2282927). To be noted: HepG2 Attagene cis-factorial transcription factor reporter; actives raise or lower the signal. A digest of the protocol:
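Endogenous transcription factor activity in human liver HepG2 cells is inferred from induction of a CEBPB-linked reporter mRNA. Exposure lasts 24 h; activity is fitted in both directions relative to DMSO.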

A short description of experiment [3]: ATG_CMV_CIS: Attagene CIS-FACTORIAL HepG2 Assay for human CMV (Internal Marker) (AID 2282928).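 Also: endpoint acts as a background internal control marker rather than a target.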 To be noted: HepG2 CMV promoter reporter, transcription factor profiling; actives raise or lower the signal. The gist of the method:
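Readout: fluorescent reporter cDNA fragments separated by capillary electrophoresis after RT-PCR and HpaI cut. Cells: HepG2 carrying transfected cis-promoter reporter constructs, dosed 24 h. Endpoint serves as background internal-marker control, fit bidirectionally versus DMSO.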

Experiment [4] is described as follows: ATG_DR4_LXR_CIS: Attagene CIS-FACTORIAL HepG2 Assay for human Liver X Receptor (LXR), DR4 submotif (AID 2282929). To be noted: HepG2 Attagene DR4 cis-reporter, mRNA transcription; actives raise or lower the signal. The gist of the method:
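Measures endogenous transcription factor activity via a DR4-driven reporter transcript in human HepG2 cells. Compounds incubated 24 h; mRNA quantified by RT-PCR and capillary electrophoresis, analysed as gain or loss of signal versus DMSO.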

Experiment [5] deals with Aryl hydrocarbon receptor (Homo sapiens) (UniProt P35869). Nature of the experiment: ATG_Ahr_CIS: Attagene CIS-FACTORIAL HepG2 Assay for human Aryl Hydrocarbon Receptor (Ahr) (AID 2282930). Particulars: HepG2 AhR cis-factorial reporter transcription; actives raise or lower the signal. The gist of the method: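 Transient MRTU transfection of HepG2 → 24 h compound exposure → total RNA, oligo(dT) RT → PCR, 6-FAM extension, HpaI cut → CE fluorescence. DMSO = baseline; bidirectional curve fit.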

Experiment [6] is described as follows: ATG_AP_1_CIS: Attagene CIS-FACTORIAL HepG2 Assay for human Activator Protein 1 (AP-1) (AID 2282931). Particulars: HepG2 Attagene cis-factorial AP-1 reporter mRNA; actives raise or lower the signal. The gist of the method:
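Bidirectional concentration-response fitting against DMSO controls. Underlying signal: reporter mRNA from cis-promoter constructs in transiently transfected HepG2, measured after 24 h by RT-PCR and capillary electrophoresis.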

A short description of experiment [7]: ATG_AP_2_CIS: Attagene CIS-FACTORIAL HepG2 Assay for human Activator Protein 2 (AP-2) (AID 2282932). To be noted: HepG2 AP-2 cis-reporter, Attagene transcription factor profiling; actives raise or lower the signal. The gist of the method:
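Endogenous transcription factor activity is reported through transfected multiplex reporter constructs in HepG2, after 24 h of compound exposure. Transcripts were quantified by RT-PCR and capillary electrophoresis of fluorescent fragments. Bidirectional fit against DMSO.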

A short description of experiment [8]: ATG_BRE_CIS: Attagene CIS-FACTORIAL HepG2 Assay for human Bone Morphogenetic Protein (BMP) Response Element (BRE) (AID 2282933). To be noted: HepG2 BMP response element reporter, Attagene transcription factor profiling; actives raise or lower the signal. A digest of the protocol: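 HepG2 cells transiently transfected with multiplexed cis-element reporter units were dosed with chemical for 24 h. Reporter mRNA was measured by RT-PCR with fluorescent labelling, HpaI digestion and capillary electrophoresis; bidirectional fitting relative to DMSO.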

Experiment [9] concerns the target Retinoic acid receptor alpha (Homo sapiens) (UniProt P10276). Nature of the experiment: ATG_DR5_RAR_CIS: Attagene CIS-FACTORIAL HepG2 Assay for human Retinoic Acid Receptor Alpha (RARE), DR5 submotif (AID 2282934). Particulars: HepG2 Attagene cis-factorial RARE DR5 reporter, mRNA; actives raise or lower the signal. The gist of the method:
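Transient MRTU transfection of HepG2; 24 h compound treatment; TriZol RNA, oligo(dT) RT, PCR, FAM labelling, capillary electrophoresis. Bidirectional fit vs DMSO. Endogenous TF activity at DR5 RARE.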

The target of experiment [10] is Transcription factor E2F1 (Homo sapiens) (UniProt Q01094). As to the kind of experiment: ATG_E2F_CIS: Attagene CIS-FACTORIAL HepG2 Assay for human E2F Transcription Factor 1 (AID 2282935). To be noted: HepG2 Attagene cis-reporter, E2F reporter RNA transcripts; actives raise or lower the signal. A digest of the protocol: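 Gain or loss of reporter transcript, fitted against DMSO, reflects E2F1-driven transcription. Transiently transfected HepG2 dosed 24 h before RNA isolation. Quantified by fluorescent RT-PCR products separated by capillary electrophoresis.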

A short description of experiment [11]: ATG_E_Box_CIS: Attagene CIS-FACTORIAL HepG2 Assay for human Enhancer Box (E-box) (AID 2282936). Particulars: HepG2 E-box cis-reporter transcription, actives raise or lower the signal. A digest of the protocol: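 E-box-driven reporter transcripts measured in transiently transfected HepG2 after 24 h exposure: RNA reverse-transcribed, PCR-amplified, fluorescently labelled, digested and resolved by capillary electrophoresis. Gain or loss relative to DMSO.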

Experiment [12] in a line: ATG_M_61_CIS: Attagene CIS-FACTORIAL HepG2 Assay for M61 Transcription Factor (Internal Marker) (AID 2282937). To be noted: HepG2 Attagene CIS-FACTORIAL M61 internal marker reporter; actives raise or lower the signal. A digest of the protocol:
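Fluorescence from labelled cDNA fragments, separated by capillary electrophoresis, quantifies reporter induction. HepG2 cells bearing transiently transfected cis-promoter MRTUs were incubated with test chemical for 24 h; DMSO defined baseline for gain/loss fitting.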

A short description of experiment [13]: ATG_EGR_CIS: Attagene CIS-FACTORIAL HepG2 Assay for human Early Growth Response 1 (EGR1) (AID 2282938). Particulars: HepG2 Attagene CIS-FACTORIAL EGR reporter mRNA; actives raise or lower the signal. A digest of the protocol:
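Cell-based multiplex transcription assay: HepG2 carrying transfected cis-element reporter units, 24 h chemical treatment. Fluorescence from capillary electrophoresis of RT-PCR products gives mRNA levels; fitting is bidirectional relative to DMSO.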

Experiment [14] is described as follows: ATG_M_19_CIS: Attagene CIS-FACTORIAL HepG2 Assay for M19 Transcription Factor (Internal Marker) (AID 2282939). Particulars: HepG2 Attagene CIS-FACTORIAL M19 internal marker reporter; actives raise or lower the signal. The gist of the method:
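HepG2 cells transiently transfected with cis-regulated multiple reporter transcription units were dosed for 24 h; reporter mRNA was quantified by RT-PCR, 6-FAM primer-extension labelling, HpaI digestion and capillary electrophoresis, with bidirectional fitting against DMSO baseline.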

Experiment [15] deals with Hepatocyte nuclear factor 3-beta (Homo sapiens) (UniProt Q9Y261). As to the kind of experiment: ATG_FoxA2_CIS: Attagene CIS-FACTORIAL HepG2 Assay for human Forkhead box A2 (FOXA2) (AID 2282942). To be noted: HepG2 cis-reporter transcription factor activity, 24 h; actives raise or lower the signal. A digest of the protocol: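 In transiently transfected human HepG2 cells, promoter-driven reporter mRNA levels after 24 h chemical exposure are determined via RT-PCR with capillary electrophoresis. DMSO serves as baseline for bidirectional fitting.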

A short description of experiment [16]: ATG_FoxO_CIS: Attagene CIS-FACTORIAL HepG2 Assay for human Forkhead box O (FoxO) (AID 2282943). To be noted: HepG2 Attagene cis-reporter, FoxO element, mRNA; actives raise or lower the signal. A digest of the protocol: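 HepG2, transient MRTU transfection (cis element, endogenous TFs). Dose 24 h. TriZol RNA → oligo(dT) RT → PCR → 6-FAM primer extension → HpaI cut → CE. Gain/loss vs DMSO.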

Experiment [17] in a line: ATG_GATA_CIS: Attagene CIS-FACTORIAL HepG2 Assay for human GATA Binding Protein (AID 2282944). To be noted: HepG2 GATA cis-element reporter, Attagene multiplex mRNA; actives raise or lower the signal. The gist of the method:
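HepG2 cells transiently transfected with multiplexed cis-element reporter units reflecting endogenous transcription factor activity; reporter mRNA measured after 24 h dosing by RT-PCR, 6-FAM labeling, HpaI digestion and capillary electrophoresis. Bidirectional fitting versus DMSO baseline.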

A short description of experiment [18]: ATG_GLI_CIS: Attagene CIS-FACTORIAL HepG2 Assay for human Zinc Finger Protein GLI1 (AID 2282945). Particulars: HepG2, Attagene cis-factorial reporter mRNA, GLI element; actives raise or lower the signal. The gist of the method: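 Bidirectional curve fits relative to DMSO, using reporter mRNA levels from RT-PCR plus capillary electrophoresis. Cells were HepG2 transiently carrying cis-regulated reporter constructs, harvested 24 h after dosing.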

The target of experiment [19] is Bile acid receptor (Homo sapiens) (UniProt Q96RI1). Nature of the experiment: ATG_IR1_CIS: Attagene CIS-FACTORIAL HepG2 Assay for human Nuclear Receptor Subfamily 1 Group H Member 4 (NR1H4), IR1 submotif (AID 2282946). To be noted: IR1 reporter transcription, actives raise or lower the signal. The gist of the method:
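HepG2 cells transiently transfected with multiplexed cis-element reporter units read endogenous transcription factor activity. After 24 h compound exposure, reporter mRNA was quantified by RT-PCR, fluorescent labelling, HpaI digestion and capillary electrophoresis; bidirectional fitting versus DMSO baseline.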

Experiment [20] in a line: ATG_Ets_CIS: Attagene CIS-FACTORIAL HepG2 Assay for human Erythroblast Transformation Specific (ETS) (AID 2282941). Particulars: HepG2 ETS cis-reporter transcription, actives raise or lower the signal. The gist of the method: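 RT-PCR/capillary electrophoresis fluorescence read-out of reporter mRNA; HepG2 transient multi-reporter transfection; 24 h compound exposure; gain or loss of signal fitted bidirectionally relative to DMSO.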

Sequence of Aryl hydrocarbon receptor (Homo sapiens) (P35869 whole entry, looked up): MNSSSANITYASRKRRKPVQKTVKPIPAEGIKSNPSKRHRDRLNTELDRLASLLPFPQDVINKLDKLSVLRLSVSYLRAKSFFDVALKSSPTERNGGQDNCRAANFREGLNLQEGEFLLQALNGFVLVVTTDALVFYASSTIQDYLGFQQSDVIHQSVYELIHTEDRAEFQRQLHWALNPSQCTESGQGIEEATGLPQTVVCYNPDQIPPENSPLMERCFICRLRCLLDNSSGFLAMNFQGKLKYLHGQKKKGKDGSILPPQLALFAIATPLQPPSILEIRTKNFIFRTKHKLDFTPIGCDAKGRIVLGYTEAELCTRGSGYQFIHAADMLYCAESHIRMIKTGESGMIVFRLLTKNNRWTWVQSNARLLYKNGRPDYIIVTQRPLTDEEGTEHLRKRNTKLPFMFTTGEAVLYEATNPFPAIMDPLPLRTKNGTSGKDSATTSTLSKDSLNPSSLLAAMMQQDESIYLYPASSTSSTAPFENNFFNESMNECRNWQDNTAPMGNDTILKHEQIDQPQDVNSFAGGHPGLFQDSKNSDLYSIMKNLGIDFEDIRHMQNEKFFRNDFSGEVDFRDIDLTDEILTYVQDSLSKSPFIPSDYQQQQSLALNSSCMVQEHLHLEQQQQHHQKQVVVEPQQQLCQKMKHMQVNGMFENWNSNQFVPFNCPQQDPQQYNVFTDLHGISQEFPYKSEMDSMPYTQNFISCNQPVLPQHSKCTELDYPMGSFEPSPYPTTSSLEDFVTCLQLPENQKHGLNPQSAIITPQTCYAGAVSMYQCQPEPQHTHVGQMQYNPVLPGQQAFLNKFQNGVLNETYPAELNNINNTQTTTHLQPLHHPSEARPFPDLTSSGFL
Sequence of Transcription factor E2F1 (Homo sapiens) (Q01094 whole entry, looked up): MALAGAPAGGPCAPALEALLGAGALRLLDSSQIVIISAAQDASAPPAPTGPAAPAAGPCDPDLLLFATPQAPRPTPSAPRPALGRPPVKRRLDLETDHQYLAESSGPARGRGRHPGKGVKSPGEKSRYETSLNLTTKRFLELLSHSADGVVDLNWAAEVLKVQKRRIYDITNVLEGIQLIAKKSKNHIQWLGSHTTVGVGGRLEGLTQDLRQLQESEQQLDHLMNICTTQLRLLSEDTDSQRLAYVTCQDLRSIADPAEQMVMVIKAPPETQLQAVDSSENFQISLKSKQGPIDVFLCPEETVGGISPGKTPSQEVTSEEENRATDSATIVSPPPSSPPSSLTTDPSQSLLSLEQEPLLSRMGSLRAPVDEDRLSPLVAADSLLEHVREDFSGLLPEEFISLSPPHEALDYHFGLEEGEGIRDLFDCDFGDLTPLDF
Sequence of Bile acid receptor (Homo sapiens) (Q96RI1 whole entry, looked up): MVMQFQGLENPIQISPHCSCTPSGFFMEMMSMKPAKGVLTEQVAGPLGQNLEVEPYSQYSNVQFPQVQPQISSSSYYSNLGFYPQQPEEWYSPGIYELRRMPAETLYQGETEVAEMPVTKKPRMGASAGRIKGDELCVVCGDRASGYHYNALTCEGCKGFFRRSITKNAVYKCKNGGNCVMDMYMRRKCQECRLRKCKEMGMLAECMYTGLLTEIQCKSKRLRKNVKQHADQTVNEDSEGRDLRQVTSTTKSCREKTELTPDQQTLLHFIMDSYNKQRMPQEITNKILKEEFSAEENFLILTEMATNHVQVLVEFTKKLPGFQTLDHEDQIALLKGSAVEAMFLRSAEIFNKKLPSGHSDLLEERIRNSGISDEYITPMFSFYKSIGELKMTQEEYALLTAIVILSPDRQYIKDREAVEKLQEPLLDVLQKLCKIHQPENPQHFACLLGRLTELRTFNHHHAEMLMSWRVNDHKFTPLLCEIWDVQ
Sequence of Retinoic acid receptor alpha (Homo sapiens) (P10276 whole entry, looked up): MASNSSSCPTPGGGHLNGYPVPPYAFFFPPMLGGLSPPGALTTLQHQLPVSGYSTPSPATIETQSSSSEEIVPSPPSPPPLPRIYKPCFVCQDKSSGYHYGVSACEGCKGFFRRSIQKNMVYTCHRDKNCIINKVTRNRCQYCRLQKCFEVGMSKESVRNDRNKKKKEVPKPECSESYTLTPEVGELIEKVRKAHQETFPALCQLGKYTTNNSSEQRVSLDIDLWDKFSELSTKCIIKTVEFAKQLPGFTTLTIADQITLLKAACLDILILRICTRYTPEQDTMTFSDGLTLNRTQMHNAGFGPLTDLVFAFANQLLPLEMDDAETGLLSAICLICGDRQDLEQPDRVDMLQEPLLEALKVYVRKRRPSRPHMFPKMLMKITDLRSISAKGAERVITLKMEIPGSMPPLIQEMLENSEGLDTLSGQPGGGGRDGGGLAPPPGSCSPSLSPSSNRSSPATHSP
Sequence of CCAAT/enhancer-binding protein beta (Homo sapiens) (P17676 whole entry, looked up): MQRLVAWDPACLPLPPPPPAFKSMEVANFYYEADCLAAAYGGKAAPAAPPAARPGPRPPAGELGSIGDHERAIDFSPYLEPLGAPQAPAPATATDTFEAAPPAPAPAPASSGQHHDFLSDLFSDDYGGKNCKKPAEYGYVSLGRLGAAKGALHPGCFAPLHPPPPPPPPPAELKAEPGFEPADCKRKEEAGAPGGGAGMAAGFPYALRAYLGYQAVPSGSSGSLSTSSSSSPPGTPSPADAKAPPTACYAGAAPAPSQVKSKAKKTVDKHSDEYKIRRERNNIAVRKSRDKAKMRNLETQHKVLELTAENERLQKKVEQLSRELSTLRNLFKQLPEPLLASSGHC
Sequence of Hepatocyte nuclear factor 3-beta (Homo sapiens) (Q9Y261 whole entry, looked up): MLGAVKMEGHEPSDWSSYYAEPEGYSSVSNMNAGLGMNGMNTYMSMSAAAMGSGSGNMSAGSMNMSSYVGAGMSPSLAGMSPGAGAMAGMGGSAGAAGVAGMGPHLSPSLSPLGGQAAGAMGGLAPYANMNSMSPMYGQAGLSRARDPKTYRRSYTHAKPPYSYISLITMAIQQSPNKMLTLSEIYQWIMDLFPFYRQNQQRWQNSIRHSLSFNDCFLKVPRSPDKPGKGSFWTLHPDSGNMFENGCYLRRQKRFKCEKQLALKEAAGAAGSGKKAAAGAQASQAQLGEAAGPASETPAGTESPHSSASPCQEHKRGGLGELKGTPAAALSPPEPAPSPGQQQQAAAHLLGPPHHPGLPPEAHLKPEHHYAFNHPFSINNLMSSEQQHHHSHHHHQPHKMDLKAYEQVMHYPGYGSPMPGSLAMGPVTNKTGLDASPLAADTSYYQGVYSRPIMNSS

As for `CCCCCCOC(=O)CCC`, the call in [1], in [2], in experiment [3], in experiment [4], in [5] and in [6] was inactive. Moreover, the molecule was classed as inactive in [7], in [8], in experiment [9], in [10], in experiment [11] and in [12]. Also, the result in [13], in experiment [14], in experiment [15], in experiment [16], in experiment [17] and in experiment [18] was inactive. Moreover, in experiment [19], the molecule was called inactive.

In the case of `O=C1NC2NC(=O)NC2N1` (configuration not stated), the molecule was classed as inactive in experiment [1], in experiment [2], in [3], in experiment [4], in experiment [5] and in experiment [6]. For the same molecule, the result in [7], in experiment [8], in [9], in experiment [10], in experiment [11] and in experiment [12] was inactive. Moreover, the call in experiment [13], in experiment [20], in experiment [15], in experiment [16], in experiment [17] and in experiment [18] was inactive. For the same molecule, in [19], the molecule was classed as inactive.

Take `COc1cc(Cl)c(OC)cc1N`: the call in experiment [1], in experiment [2], in [3], in experiment [4], in experiment [6] and in experiment [7] was inactive. The call in experiment [8], in experiment [9], in [10], in experiment [11], in [12] and in [13] was inactive. For the same molecule, the call in experiment [14], in [20], in [16], in [17], in experiment [18] and in experiment [19] was inactive. In experiment [5], the AC50 is 51.2 µM (active).
